According to paper PMC5540273 (PLoS ONE, 2017):

Legend:
Details in all cases: concentration: 1 μM, replicates: in singlicate; n = 1
CHEK2 = test system: CHEK2
CIT = test system: CIT
CLK1 = test system: CLK1
CLK2 = test system: CLK2
CLK3 = test system: CLK3
CLK4 = test system: CLK4
CSF1R-autoinhibited = test system: CSF1R-autoinhibited
CSF1R = test system: CSF1R
CSK = test system: CSK
CSNK1A1L = test system: CSNK1A1L
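Further: KINOMEscan kinase panel screen.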

Compound	%Inh (CHEK2)	%Inh (CIT)	%Inh (CLK1)	%Inh (CLK2)	%Inh (CLK3)	%Inh (CLK4)	%Inh (CSF1R-autoinhibited)	%Inh (CSF1R)	%Inh (CSK)	%Inh (CSNK1A1L)
CN1C(=O)C(Nc2ccc(Cl)c(C(=O)O)c2)=C(c2ccc(Cl)cc2)C1=O [SB-404290]	0%	0%	18%	7%	25%	2%	0%	3%	0%	15%
NC(=O)c1nnc2ccccc2c1N	16%	7%	51%	17%	1%	1%	0%	14%	0%	38%
CC(=O)Nc1nc2cnc(Nc3cc(NC(=O)c4cccc(CCC#N)c4)ccc3C)nc2s1	0%	34%	0%	3%	0%	12%	0%	90.9%	0%	0%
COc1cccc(NC(=O)NC2CCN(c3ccnc(Nc4ccc(F)cc4)n3)C2)c1 (stereo not drawn) [GSK1379721]	27%	23%	25%	1%	21%	0%	17%	14%	6%	0%
CCn1c(-c2cccnc2O)nc2cnccc21 [SB-736715]	0%	0%	10%	0%	0%	0%	2%	0%	0%	84%
COc1ccc(Nc2nccc(NCCNC(=O)Nc3ccccc3F)n2)cc1 [GSK1379901]	0%	0%	32%	0%	100%	29%	0%	11%	3%	0%
COc1cc2ncnc(Nc3ccc4nc(-c5ccccc5)[nH]c4c3)c2cc1OC.Cl [GW282450]	26%	59%	14%	0%	12%	3%	0%	3%	10%	0%
COc1cc(Nc2nccc(N3CCC(NC(=O)Nc4cc(C)ccc4C)C3)n2)cc(OC)c1OC (stereo not drawn) [GSK1379762]	0%	11%	32%	6%	0%	29%	0%	14%	0%	17%
Cc1c(Cn2ccn3c(=O)cc(N4CCOCC4)nc23)cccc1C(F)(F)F [GSK2289044]	0%	22%	33%	54%	20%	33%	0%	9%	0%	0%
Cc1cccc(-c2nc(Nc3ccc4[nH]ncc4c3)c3ccccc3n2)n1 [GW857175]	0%	9%	33%	14%	4%	12%	33%	7%	0%	0%
Cc1ccccc1-n1cnc2c(N)ncnc21 [SKF-97510]	0%	0%	2%	26%	0%	0%	0%	6%	7%	0%
Nc1nc(-c2nccs2)c(-c2ccnc3ccccc23)s1 [GW693542]	0%	44%	22%	0%	0%	16%	0%	0%	9%	23%
CC(C)(C)c1ccc(C(=O)Nc2cn3cc(Cl)ccc3n2)cc1	2%	27%	75%	29%	2%	75%	14%	1%	0%	0%
COc1ccc(C2=C(Nc3cccc(C(=O)O)c3)C(=O)NC2=O)cc1 [SB-390765]	0%	0%	11%	3%	8%	4%	26%	18%	12%	11%
Fc1cccc(COc2nnc(-c3ccc4c(c3)CCO4)o2)c1	10%	0%	32%	13%	0%	53%	0%	11%	0%	12%
C[C@@H]1CCCCN1c1cc(-c2ccc3c(N)n[nH]c3c2)nc(N)n1 [GSK2258759]	12%	36%	12%	0%	0%	13%	13%	2%	2%	0%
Cc1ccc(-c2cc(-c3c[nH]nc3-c3ccccn3)ccn2)cc1 [GW684088]	53%	26%	14%	9%	0%	38%	49%	14%	0%	0%
CS(=O)(=O)c1ccc(-c2c(-c3ncn[nH]3)sc(N3CCOCC3)c2C#N)cc1	5%	4%	5%	8%	0%	0%	0%	27%	16%	0%
